According to PubChem BioAssay AID1214 (Sanford-Burnham Center for Chemical Genomics, 2008):
Out of some 190,000 compounds screened, about 10 (0.005%) were called active.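 Rule for the calls: active = activation factor of 2 or more at 20 µM, relative to plate controls; inactive = the rest.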 These entries were drawn from the full list.

Molecular target: Mannose-6-phosphate isomerase (Homo sapiens) (UniProt P34949)
Test: MPI enzyme activity enhancement – biochemical, fluorescence intensity, near-Km mannose 6-phosphate, primary screen (AID 1214)
Conditions: purified human PMI, coupled resazurin fluorescence, 20 min; at 20 µM; stronger effect = higher value; 1 = vehicle control, 0 substrate-free wells

Chain of Mannose-6-phosphate isomerase (Homo sapiens) (P34949 whole entry, looked up): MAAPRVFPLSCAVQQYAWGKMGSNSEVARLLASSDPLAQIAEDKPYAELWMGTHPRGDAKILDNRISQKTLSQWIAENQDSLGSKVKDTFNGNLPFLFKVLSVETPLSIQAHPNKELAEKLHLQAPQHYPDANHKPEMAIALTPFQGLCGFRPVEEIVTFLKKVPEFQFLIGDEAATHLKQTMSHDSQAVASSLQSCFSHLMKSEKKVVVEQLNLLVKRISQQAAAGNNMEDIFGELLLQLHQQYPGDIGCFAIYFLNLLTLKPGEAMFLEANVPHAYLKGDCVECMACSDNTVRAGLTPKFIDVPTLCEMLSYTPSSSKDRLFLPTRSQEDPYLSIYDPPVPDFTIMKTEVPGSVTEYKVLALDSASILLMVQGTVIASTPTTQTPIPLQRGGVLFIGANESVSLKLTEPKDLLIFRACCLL

Activation factor, inactive:
CC(C)CCN1CCN(C/C=C/c2ccco2)CC1CCO (configuration not stated) 0.8
CCOC(=O)c1ccc(NNC(C)=O)c([N+](=O)[O-])c1 0.9
CC(=O)c1ccc(NC(=S)N(Cc2ccccc2)C(C)C2CC2)cc1 (configuration not stated) 0.8
O=C(CN1CCCC1)N1CCN(c2ccccc2)CC1 0.8
O=C(CC1C(=O)NCCN1Cc1ccc(-c2ccccc2)cc1)NCc1ccncc1 (configuration not stated) 1
CCOc1ccc(-n2c(SCC(=O)NC3CCS(=O)(=O)C3)nnc2-c2cccnc2)cc1 (configuration not stated) 1
O=C(Nc1ccc(N2CCOCC2)cc1)c1ccc2c(c1)OCO2 0.9
CCC1CCCCN1C(=O)CSc1nc(C)cc(C)n1 (configuration not stated) 1
CCCOC(=O)c1ccc(N2C(=O)c3ccccc3C2=O)cc1 1
O=C(CSc1ccc([N+](=O)[O-])cn1)Nc1ccc(N2CCOCC2)c(Cl)c1 1
COc1ccc(-c2cc(C(=O)NCCCn3ccnc3)no2)cc1 1
Cc1cccc(C)c1NC(=S)N(Cc1cccnc1)Cc1ccccc1Cl 0.9
COc1ccc(/C=C/CN2CCCC(C(=O)c3cc(F)ccc3F)C2)cc1 (configuration not stated) 1
O=c1c2sccc2nc(SCc2cc(=O)n3ccccc3n2)n1-c1ccc(Br)cc1 0.9
O=C1CS(=O)CN1c1ccc(Oc2ccccc2)cc1 (configuration not stated) 1
CC(=C/c1ccccc1)/C=N/NC(=O)c1cc(C)oc1C 0.9
CN1C(=O)C(CC(=O)Nc2ccccc2)S/C1=N/c1nccs1 (configuration not stated) 1
CC(/C=C/C1(O)C(C)CC(=O)CC1(C)C)OC1OC(CO)C(O)C(O)C1O (configuration not stated) 0.9
CCN(C(=O)COC(=O)c1ccc(COc2ccc3c(C)cc(=O)oc3c2)cc1)C1CCS(=O)(=O)C1 (configuration not stated) 1
CCOC(=O)c1cc2c(=O)n3ccccc3nc2n(CC(C)C)c1=NC(=O)c1c(-c2c(F)cccc2Cl)noc1C 1
CCOc1ccc2nc(NCCNC(=O)C(C)(C)C)c(C)cc2c1 1
Cc1cccc(N(C(=O)Cc2cccs2)C(C(=O)NCc2ccco2)c2ccncc2)c1 (configuration not stated) 0.9
COc1ccc(Cl)cc1NC(=O)NC(C)C(C)(C)C (configuration not stated) 0.9
CC(C)CCN1CCN(Cc2cn[nH]c2C2CCCCC2)CC1CCO (configuration not stated) 1
Cc1cccc(NC(=O)/C=C/c2ccc3c(c2)OCO3)n1 0.9
CC1=CC(=C(C#N)c2nc3ccccc3s2)C=C(C)N1c1ccc(F)cc1F 0.7
COc1cccc(/C=C/C(=O)Nc2ccc3c(c2)OCCO3)c1 1.1
Cc1c(NC(=S)NCc2ccc(F)cc2)cccc1[N+](=O)[O-] 0.8
Cc1ccc(-c2nn(-c3ccccc3)cc2/C=C/C(=O)Nc2cccc(S(N)(=O)=O)c2)cc1 0.9
COc1ccc(NC(=S)N2CCCC(CO)C2)c(OC)c1 (configuration not stated) 1
COC(=O)c1c(C(=O)OC)c(-c2cccc(C)c2)n2c1CS(=O)C2 (configuration not stated) 0.9
CCOC(=O)C1(O)CC(C)=NN1C(=O)c1cccc(Br)c1 (configuration not stated) 1.1
Cc1ccc(-n2cc(CN(C)Cc3nccn3C)c(-c3cccc(C)c3)n2)cc1 0.8
O=C(CCNC(=O)c1ccc([N+](=O)[O-])cc1)Nc1ccccc1N1CCOCC1 1
CCCC(O)(CCC)C(=O)NN(C(=O)CCl)c1cccc(C)c1 1.1
COC(=O)c1cc(NC(=O)CN2CCN(C(C)=O)CC2)cc(C(=O)OC)c1 0.9
C/C(N)=C(/C#N)C(=O)COC(=O)CNS(=O)(=O)c1ccc(C)cc1 1
CCNC(=O)CC1C(=O)N(c2ccc(F)cc2)C(=O)N1CCc1sccc1C (configuration not stated) 1.1
CCOc1ccc(C(C)=O)cc1CSc1nnc(-c2ccncc2)n1CCOC 1.1
CCOCCCNCc1ccc(OCc2ccc(F)cc2)c(OC)c1 0.9
CCCCc1nnc(NC(=O)CSc2nc(N)cc(=O)[nH]2)s1 0.8
O=C(NCCN1C(=O)S/C(=C\c2cccnc2)C1=O)c1cccc(OC(F)F)c1 0.9
O=C1/C(=C\c2cccnc2)CN(Cc2ccccc2)C/C1=C\c1cccnc1 0.9
Cc1nnc(SC(C(=O)Nc2cc(Cl)cc(Cl)c2)c2ccccc2)[nH]c1=O (configuration not stated) 1
CC(C)CC(=O)NC(=S)NNC(=O)c1cccc([N+](=O)[O-])c1 0.9
CC1CCCCN1C(=S)NCc1ccccc1 (configuration not stated) 0.9
CN(C)S(=O)(=O)c1ccc(NC(=O)N2CCOCC2)cc1 1
Cc1cc(C(=O)COC(=O)CNC(=O)c2ccc(F)cc2)c(C)n1Cc1ccco1 0.9
Cc1ccc2nc(-c3cccnc3)c(NC3CCCC3)n2c1 0.9
CC(C)[C@H](NC(=O)c1ccc(F)cc1)C(=O)OCC(=O)NC(=O)c1cccn1C 0.9
CCOC(=O)C1=C(C)OC(N)=C(C#N)C1c1cncc(-c2ccc(F)cc2)c1 (configuration not stated) 1.1
CCC(C)NC(=O)c1nn(C)c(=O)c2ccccc12 (configuration not stated) 1.1
O=C(CN1C(=O)CC(c2ccccc2)S(=O)(=O)c2ccccc21)NC1CCCC1 (configuration not stated) 1.1
N#Cc1ccc(CSc2nnc3ccccn23)cc1 1
Cc1ccnc(SCC(N)=O)n1 1.1
CCC(C)(C)C1CCC(=NNC(=O)c2ccc(Br)o2)CC1 (configuration not stated) 1
CCOC(=O)/C(=N\Nc1ccccc1[N+](=O)[O-])c1csc(Nc2ccccc2)n1 0.9
COC(=O)C(C)N=Cc1ccccc1 (configuration not stated) 0.9
Cc1onc(C(=O)NN)c1C(=O)N1CCN(C(c2ccccc2)c2ccccc2)CC1 0.9
CCOCCCNC(=O)C(NC(=O)Cc1c[nH]c2ccccc12)c1ccc(OC)cc1 (configuration not stated) 0.9
CC/C(O)=C1\C(=O)CC(C)(C)CC1=NCCc1nc2ccccc2[nH]1 1.1
N#Cc1ccccc1NC(=O)c1cccc(COc2ccc(Cl)cc2Cl)c1 0.9
CCCCc1ccc(NC(=S)NCCCN2CCOCC2)cc1 1
COc1cc(CNCCN(C)C)ccc1OCc1c(F)cccc1Cl 1
O=C(CCNC(=O)Cn1ccc2ccccc2c1=O)NCCC1=CCCCC1 1
Cn1c(=O)c2cc(S(=O)(=O)NCCC(=O)Nc3ccc(F)cc3F)ccc2n(C)c1=O 1
Cc1cccc(C)c1NC(=O)C1(N(C(=O)c2ccccn2)c2ccc(O)cc2)CCCCC1 0.9
Cc1ccc(CN2CCN(Cc3ccccc3-c3ccco3)CC2CCO)o1 (configuration not stated) 0.9
CCOCCCNC(=O)C(NC(=O)c1ccccc1O)c1ccccc1 (configuration not stated) 1.1
O=C(Cc1ccccc1)NNC1CC(=O)N(c2ccc(Br)cc2)C1=O (configuration not stated) 0.9
Cc1ccc(-c2ccc(/C=C(\C#N)C(N)=S)o2)c([N+](=O)[O-])c1 1
Cn1cc(C(=O)NCc2ccccc2F)cn1 1
OC1CSc2nc3ccccc3n2C1 (configuration not stated) 0.9
CCN(C(=O)COC(=O)c1cc(NS(=O)(=O)c2ccc(Cl)c([N+](=O)[O-])c2)ccc1O)C1CCCCC1 0.8
COCCCNC(=O)C1CCC(CNS(=O)(=O)c2ccc(OC)cc2)CC1 (configuration not stated) 1
COc1ccc(N2CCN(C(C)=C3C(=O)c4ccccc4C3=O)CC2)cc1 0.9
COc1ccc(OC)c(-n2c(=S)[nH]c3cc(C(=O)N4CCCCC4)ccc3c2=O)c1 1
Cn1c(CNC(=O)c2ccccc2F)nnc1SCc1ccc(F)cc1 1.2
COc1ccc2c(c1)c(=O)c(C(=O)c1ccc(Cl)cc1)cn2CC(=O)Nc1ccc(F)cc1 1
CC(C)NC(=S)Nc1cccc2cnccc12 1
O=C(N/N=C/c1ccc(Cl)cc1)c1nc2ccc([N+](=O)[O-])cc2c(=O)[nH]1 1
CCCNC(=O)OC[C@H]1O[C@H](CCO/N=C/[C@@H](NS(=O)(=O)c2ccc(C)cc2)[C@H](C)/C=C/CC(=O)OC)C=C[C@@H]1Oc1ccc(OC)cc1 0.9
O=C(Nc1nnc(SCc2ccccc2Cl)s1)c1cccc([N+](=O)[O-])c1 0.9
CSc1ccc(CNCCN2CCOCC2)cc1 1.1
CC(C)(C)NC(=O)NC(=O)COC(=O)Cc1c(F)cccc1Cl 1.2
CCCCCC1CCC(c2nnc(SCC(C)=O)o2)CC1 (configuration not stated) 1
Cc1ccccc1OCCC(=O)OCC(=O)NC(C)c1ccccc1 (configuration not stated) 1
O=C(CSc1cccc[n+]1[O-])c1ccc(-c2ccccc2)cc1 1.2
Cc1cc([N+](=O)[O-])nn1CC(=O)Nc1ccc(Cc2ccncc2)cc1 1
COCCNC(=O)C(OC(=O)c1cccs1)c1ccc(F)cc1 (configuration not stated) 1
Cc1ccc(S(=O)(=O)N2CCN(CC(=O)N/N=C/c3ccc(Br)s3)CC2)cc1 0.9
CN(CC(=O)NCCc1ccccn1)S(=O)(=O)c1ccc(Cl)cc1 0.9
CC1=C(C(=O)Nc2cc(C)ccn2)C(c2cnn(C)c2)C2=C(CC(c3ccccc3)CC2=O)N1 (configuration not stated) 1
O=C(Nc1ccc(CSc2ccccc2)cc1)c1ccc(CN2CCOCC2)cc1 1.1
COc1ccc(Cl)cc1NC(=O)C(C)N1CCc2ccccc21 (configuration not stated) 1.1
Cc1ccn(CC(=O)N2N=C(C(F)F)CC2(O)C(F)F)n1 (configuration not stated) 1.1
N#Cc1c(C(F)(F)F)cc(-c2ccc(Cl)cc2)nc1SCC(=O)O 1
